Values joined by “and” are separate entries in the source; they are usually repeats but may differ in a detail not shown here. Equal entries are not always repeated. Among all 5,500 compounds or so, about 2,000 (36%) were called active. Another 18% or so got no clear call; they are omitted. Cut-off read from the data, not from the text of the source: active = normalized growth mostly below about 0.91 (no sharp cut-off); inconclusive = no clear call, values can overlap the other calls; inactive = mostly above about 0.92. This is one part of the list. Some structures have more than one record in an assay (separate samples or runs), and their calls can disagree.
Experiment: chemical genetic growth profiling, strain panel (AID 1159580);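 note: tested at 20 µM; growth read once vehicle control cultures reached saturation at 30 °C; 1 = growth at the plate median or of vehicle wells; lower values mean less growth of the strain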
Settings: growth OD

Measured: normalized growth

Cc1cc2c(C(C)C)c(O)c(O)c(C=O)c2c(O)c1-c1c(C)cc2c(C(C)C)c(O)c(O)c(C=O)c2c1O
0.486 (active) and 0.903 (inactive): S. cerevisiae deletion strains, locus YLR418C, strain cdc73, stronger effect = lower value
0.824 (active) and 0.908 (inactive): S. cerevisiae deletion strains, locus YMR125W, strain sto1, stronger effect = lower value
0.679 (active) and 0.959 (inactive): S. cerevisiae deletion strains, locus YNR052C, strain pop2, stronger effect = lower value
0.354 (active) and 0.699 (inactive): S. cerevisiae deletion strains, locus YMR307W, strain GAS1, stronger effect = lower value
0.92 (active) and 0.959 (inactive): S. cerevisiae deletion strains, locus YLL041C, strain sdh2, stronger effect = lower value
0.928 (active) and 0.994 (inactive): S. cerevisiae deletion strains, locus YML124C, strain tub3, stronger effect = lower value
0.892 (inactive) and 0.886 (active): S. cerevisiae deletion strains, locus YNL248C, strain rpa49, stronger effect = lower value
0.86 (active) and 0.906 (inactive): S. cerevisiae deletion strains, strain wtn01, stronger effect = lower value
0.842 (active) and 0.958 (inactive): S. cerevisiae deletion strains, locus YPR167C, strain met16, stronger effect = lower value
0.912 (active) and 0.957 (inactive): S. cerevisiae deletion strains, locus YPL241C, strain CIN2, stronger effect = lower value
0.56 (active) and 0.883 (inactive): S. cerevisiae deletion strains, locus YNL128W, strain TEP1, stronger effect = lower value
0.846 (active) and 0.936 (inactive): S. cerevisiae deletion strains, locus YPL240C, strain hsp82, stronger effect = lower value
0.202 (active) and 0.679 (inactive): S. cerevisiae deletion strains, locus YLR039C, strain RIC1, stronger effect = lower value
0.878 (active) and 0.941 (inactive): S. cerevisiae deletion strains, locus YMR129W, stronger effect = lower value
active: S. cerevisiae deletion strains, locus YKL009W, strain mrt4, stronger effect = lower value 1.52 [resistant] | S. cerevisiae deletion strains, locus YKL085W, strain MDH1 (second series), stronger effect = lower value 1.08 [resistant] and 1.1 [resistant] | S. cerevisiae deletion strains, locus YKL085W, strain MDH1, stronger effect = lower value 1.08 [resistant] and 1.1 [resistant] | S. cerevisiae deletion strains, locus YKL160W, strain elf1, stronger effect = lower value 0.832 and 0.809 | S. cerevisiae deletion strains, locus YKL190W, strain CNB1, stronger effect = lower value 0.663 and 0.868 | S. cerevisiae deletion strains, locus YKR001C, strain vps1, stronger effect = lower value 0.486 and 0.887 | S. cerevisiae deletion strains, locus YLL001W, strain dnm1, stronger effect = lower value 0.724 and 0.801 | S. cerevisiae deletion strains, locus YLL026W, stronger effect = lower value 0.904 and 0.838 | S. cerevisiae deletion strains, locus YLR027C, strain aat2, stronger effect = lower value 0.78 and 0.81 | S. cerevisiae deletion strains, locus YLR058C, strain SHM2, stronger effect = lower value 0.685 and 0.764 | S. cerevisiae deletion strains, locus YLR221C, strain rsa3, stronger effect = lower value 0.751 and 0.818 | S. cerevisiae deletion strains, locus YLR258W, strain gsy2, stronger effect = lower value 0.855 and 0.839 | S. cerevisiae deletion strains, locus YLR262C, strain YPT6 (second series), stronger effect = lower value 0.216 and 0.179 | S. cerevisiae deletion strains, locus YLR268W, strain sec22, stronger effect = lower value 0.599 and 0.847 | S. cerevisiae deletion strains, locus YLR320W, strain mms22, stronger effect = lower value 0.684 and 0.651 | S. cerevisiae deletion strains, locus YLR330W, strain CHS5, stronger effect = lower value 0.675 and 0.883 | S. cerevisiae deletion strains, locus YLR342W, strain FKS1, stronger effect = lower value 0.675 and 0.786 | S. cerevisiae deletion strains, locus YLR357W, strain rsc2, stronger effect = lower value 0.649 and 0.719 | S. cerevisiae deletion strains, locus YLR370C, strain arc18, stronger effect = lower value 0.687 and 0.765 | S. cerevisiae deletion strains, locus YLR384C, strain iki3, stronger effect = lower value 0.809 and 0.889 | S. cerevisiae deletion strains, locus YML016C, strain PPZ1, stronger effect = lower value 0.73 and 0.831 | S. cerevisiae deletion strains, locus YML120C, strain ndi1, stronger effect = lower value 0.721 and 0.719 | S. cerevisiae deletion strains, locus YMR058W, strain fet3, stronger effect = lower value 0.101 and 0.125 | S. cerevisiae deletion strains, locus YMR205C, strain PFK2, stronger effect = lower value 0.63 and 0.655 | S. cerevisiae deletion strains, locus YMR223W, strain ubp8, stronger effect = lower value 0.796 and 0.898 | S. cerevisiae deletion strains, locus YMR231W, strain pep5, stronger effect = lower value 0.434 and 0.295 | S. cerevisiae deletion strains, locus YNL067W, strain RPL9B, stronger effect = lower value 0.773 and 0.808 | S. cerevisiae deletion strains, locus YNL071W, strain lat1, stronger effect = lower value 0.86 and 0.835 | S. cerevisiae deletion strains, locus YNL153C, strain GIM3, stronger effect = lower value 0.742 and 0.767 | S. cerevisiae deletion strains, locus YNL209W, strain ssb2, stronger effect = lower value 0.527 and 0.542 | S. cerevisiae deletion strains, locus YNL233W, strain BNI4, stronger effect = lower value 0.796 and 0.835 | S. cerevisiae deletion strains, locus YNL322C, strain KRE1 (second series), stronger effect = lower value 0.875 and 0.9 | S. cerevisiae deletion strains, locus YNL322C, strain KRE1, stronger effect = lower value 0.832 | S. cerevisiae deletion strains, locus YNR049C, strain mso1, stronger effect = lower value 0.854 and 0.889 | S. cerevisiae deletion strains, locus YOL006C, strain TOP1, stronger effect = lower value 0.436 | S. cerevisiae deletion strains, locus YOR001W, strain rrp6, stronger effect = lower value 0.764 and 0.819 | S. cerevisiae deletion strains, locus YOR061W, strain CKA2, stronger effect = lower value 0.653 and 0.79 | S. cerevisiae deletion strains, locus YOR069W, strain VPS5, stronger effect = lower value 0.799 and 0.9 | S. cerevisiae deletion strains, locus YOR070C, strain gyp1, stronger effect = lower value 0.893 and 0.784 | S. cerevisiae deletion strains, locus YOR080W, strain dia2, stronger effect = lower value 0.755 and 0.812 | S. cerevisiae deletion strains, locus YOR083W, strain WHI5, stronger effect = lower value 0.806 and 0.808 | S. cerevisiae deletion strains, locus YOR106W, strain vam3, stronger effect = lower value 0.537 and 0.567 | S. cerevisiae deletion strains, locus YOR265W, strain rbl2, stronger effect = lower value 0.808 and 0.842 | S. cerevisiae deletion strains, locus YOR270C, strain vph1, stronger effect = lower value 0.231 and 0.311 | S. cerevisiae deletion strains, locus YOR290C, strain snf2, stronger effect = lower value 0.525 and 0.627 | S. cerevisiae deletion strains, locus YPL051W, strain arl3, stronger effect = lower value 0.51 and 0.436 | S. cerevisiae deletion strains, locus YPL078C, strain atp4, stronger effect = lower value 0.715 and 0.778 | S. cerevisiae strains, strain wild type, stronger effect = lower value 0.809
0.888 (active) and 0.949 (inactive): S. cerevisiae deletion strains, locus YKR026C, strain gcn3, stronger effect = lower value
inactive: S. cerevisiae deletion strains, locus YJR066W, strain TOR1, stronger effect = lower value 0.993 | S. cerevisiae deletion strains, locus YJR075W, strain HOC1, stronger effect = lower value 0.907 | S. cerevisiae deletion strains, locus YKL068W, stronger effect = lower value 1.04 | S. cerevisiae deletion strains, locus YKR091W, strain srl3, stronger effect = lower value 0.935 and 0.943 | S. cerevisiae deletion strains, locus YLR102C, strain apc9, stronger effect = lower value 0.992 and 1.01 | S. cerevisiae deletion strains, locus YLR113W, strain HOG1, stronger effect = lower value 0.952 | S. cerevisiae deletion strains, locus YMR078C, strain ctf18, stronger effect = lower value 0.974 and 0.987 | S. cerevisiae deletion strains, locus YNL183C, strain NPR1, stronger effect = lower value 0.984 | S. cerevisiae deletion strains, locus YNL250W, strain rad50, stronger effect = lower value 0.961 and 0.957 | S. cerevisiae deletion strains, locus YNL271C, strain bni1, stronger effect = lower value 0.969 and 0.96 | S. cerevisiae deletion strains, locus YNL298W, strain CLA4, stronger effect = lower value 0.959 and 0.985 | S. cerevisiae deletion strains, locus YOL012C, strain htz1 0.315 and 0.44 | S. cerevisiae deletion strains, locus YOR136W, strain idh2, stronger effect = lower value 0.969 and 0.986 | S. cerevisiae deletion strains, locus YOR231W, strain MKK1, stronger effect = lower value 1.01 | S. cerevisiae deletion strains, locus YOR316C, strain cot1, stronger effect = lower value 0.967 and 1 | S. cerevisiae deletion strains, locus YPL256C, strain CLN2, stronger effect = lower value 0.973 | S. cerevisiae deletion strains, locus YPR119W, strain clb2, stronger effect = lower value 0.983 and 1.02 | S. cerevisiae deletion strains, locus YPR141C, strain kar3, stronger effect = lower value 0.984 and 0.991 | S. cerevisiae deletion strains, locus YPR163C, strain tif3, stronger effect = lower value 0.932 and 1.02
0.872 (active) and 0.991 (inactive): S. cerevisiae deletion strains, locus YOL147C, strain pex11, stronger effect = lower value
0.855 (active) and 0.958 (inactive): S. cerevisiae deletion strains, locus YML032C, strain rad52, stronger effect = lower value
0.545 (active) and 0.811 (inactive): S. cerevisiae deletion strains, locus YLR342W, strain FKS1 (second series), stronger effect = lower value
0.664 (active) and 0.912 (inactive): S. cerevisiae deletion strains, locus YOR184W, strain ser1, stronger effect = lower value
0.804 (active) and 0.984 (inactive): S. cerevisiae deletion strains, locus YNL307C, strain MCK1, stronger effect = lower value
0.798 (active) and 0.905 (inactive): S. cerevisiae deletion strains, locus YPL106C, strain sse1, stronger effect = lower value
0.207 (active) and 0.653 (inactive): S. cerevisiae deletion strains, locus YLR262C, strain YPT6, stronger effect = lower value
0.859 (active) and 0.978 (inactive): S. cerevisiae deletion strains, locus YOR144C, strain elg1, stronger effect = lower value
0.708 (active) and 0.956 (inactive): S. cerevisiae deletion strains, locus YLR371W, strain rom2, stronger effect = lower value

— PubChem BioAssay AID1159580 (chemical genetic matrix, 2015)
